# Assay outcomes: PubChem, National Center for Advancing Translational Sciences (NCATS)
# Many of the other results were omitted from the sample, so hits are more common in it than they were.
# DT40 TDP1 CPT – qHTS for Inhibitors of human tyrosyl-DNA phosphodiesterase 1 (TDP1): qHTS in cells in presence of CPT; chicken DT40 Tdp1-/-;hTDP1 cells + 20 nM CPT, ATP luminescence, 48 h; Potency, µM (titrated, usually from 46.2 µM), for inactives: at the top dose activity change, negative = growth inhibition, actives largely listed as inhibitors; 420,000 tested, 12% active; also: potency is read from the fitted curve at half-maximal effect; nearly all actives have a fitted effect of over 55% in size
#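 Chicken DT40 Tdp1-/- cells stably complemented with human TDP1 were seeded at 400 cells/well in medium containing 20 nM camptothecin, exposed to pin-transferred compounds, and grown at 37 °C for at least 48 hr. Viability was read as ATP luminescence.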
# TDP1 cell noCPT – qHTS for Inhibitors of human tyrosyl-DNA phosphodiesterase 1 (TDP1): qHTS in cells in absence of CPT. DT40 Tdp1-/- hTDP1 cells, no CPT, ATP luminescence, 48 h. Potency, µM (highest dose often 46.2 µM), for the others: at the highest dose activity change, negative = growth inhibition, usual class: inhibitors. 420,000 tested, 15% active; also: potency is read from the fitted curve at half-maximal effect; nearly all actives have a fitted effect of over 55% in size
#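 Luminescent ATP content (CellTiter-Glo) served as the growth readout. Knockout chicken DT40 cells expressing human TDP1 were exposed to compounds without camptothecin for a minimum 48 hr at 37 °C.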
# HT1080NT lethal – qHTS for induction of synthetic lethality in tumor cells producing 2HG: qHTS for the HT-1080-NT fibrosarcoma cell line | Potency, µM (titrated, usually from 46.1 µM), without a hit: top-dose activity, negative = less viability, actives largely listed as cytotoxic | AID 686970, 2013 | HT-1080-NT fibrosarcoma viability, CellTiter-Glo ATP luminescence, 48 h | 360,000 tested, 1.6% active;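 also: NT is the 2HG producing partner of a matched IDH1 knockdown line; potency is read from the fitted curve at half-maximal effect; 0% = DMSO-treated cells and -100% = media-only wells without cells; nearly all actives have a fitted effect of over 55% in size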
#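 HT-1080-NT fibrosarcoma cells (2HG-overproducing), 750 cells/well in RPMI with 5% FBS, dosed after 2 h and incubated 48 h at 37C. CellTiter-Glo luminescence normalized to DMSO and no-cell wells; concentration-response curves fitted and classed.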
# IL1B secr inh – qHTS for Inhibitors of Inflammasome Signaling: IL-1-beta AlphaLISA Primary Screen; activity change, % at 57.5 µM; THP-1 LPS/ATP IL-1B secretion, AlphaLISA, 16 h; hits give low values; 360,000 tested, 4.7% active; AID 743279, 2014; in the data active = activity change below about -50%; inconclusive = mostly about -30% to -49%
#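 Secreted IL-1B measured by AlphaLISA bead assay after 16 h compound exposure of THP-1 cells; compounds (final up to 57.5 uM) added 1 h before LPS (250 ng/mL) and ATP (1.25 mM) stimulation; lower signal means less secretion.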
# HT1080 IDH1KD tx – qHTS for induction of synthetic lethality in tumor cells producing 2HG: qHTS for the HT-1080-IDH1KD cell line. HT-1080 IDH1 knockdown viability, ATP luminescence, 48 h. Potency, µM (titrated, usually from 46.1 µM), inactives show top-dose activity, negative = toxicity, usual class: cytotoxic. 360,000 tested, 2% active;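 also: potency is read from the fitted curve at half-maximal effect; 0% = DMSO wells and -100% = cell-free medium wells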
#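 In this qHTS, HT-1080 cells depleted of IDH1 are exposed for 48 h at 37 °C to compound titrations. Toxicity is scored from CellTiter-Glo luminescence, with DMSO as full viability and medium alone as none.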
# ALOX12 inh – Primary qHTS assay for inhibitors of human arachidonate 12S-lipoxygenase (ALOX12): Round 2; purified 12hLO, xylenol orange hydroperoxide absorbance; Potency, µM (series often up to 108 µM), for inactives: top-dose activity change, negative = inhibition, usual class: inhibitors; 580,000 tested, 1.1% active; also: potency is read from the fitted curve at half-maximal effect
# Target sequence (P18054 whole entry, looked up): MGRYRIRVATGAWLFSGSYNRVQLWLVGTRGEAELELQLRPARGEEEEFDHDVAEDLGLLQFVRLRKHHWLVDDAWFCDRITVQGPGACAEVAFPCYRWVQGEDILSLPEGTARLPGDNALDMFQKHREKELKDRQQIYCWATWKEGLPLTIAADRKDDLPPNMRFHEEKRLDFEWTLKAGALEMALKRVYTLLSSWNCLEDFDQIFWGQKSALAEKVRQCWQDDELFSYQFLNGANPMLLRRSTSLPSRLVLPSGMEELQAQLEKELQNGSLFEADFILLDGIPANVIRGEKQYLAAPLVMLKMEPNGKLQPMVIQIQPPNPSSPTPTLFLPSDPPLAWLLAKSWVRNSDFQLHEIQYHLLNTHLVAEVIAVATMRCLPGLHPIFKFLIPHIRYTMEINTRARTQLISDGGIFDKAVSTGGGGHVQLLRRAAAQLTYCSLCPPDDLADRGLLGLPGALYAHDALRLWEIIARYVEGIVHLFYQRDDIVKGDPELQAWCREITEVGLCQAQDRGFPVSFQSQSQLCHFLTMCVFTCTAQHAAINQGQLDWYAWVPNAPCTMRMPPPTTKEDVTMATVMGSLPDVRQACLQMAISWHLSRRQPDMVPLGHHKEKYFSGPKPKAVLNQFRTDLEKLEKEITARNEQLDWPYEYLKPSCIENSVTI
#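 Hydroperoxide product was detected by ferrous iron/xylenol orange as the 573 to 405 nm absorbance ratio. Arachidonic acid at 40 uM (final) was turned over for 30 min at room temperature by 150 nM human 12hLO, pH 7.0 Hepes buffer, after 15 min compound preincubation.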
# * marks the source's active call; other numbers are inactive results; ? = inconclusive; . = no result given; [ ] = remark or other dose. Unless noted, calls follow the shape of the dose curve; as a rule, active = well fitted curve in the direction sought with a large enough effect; inconclusive = small, poorly fitted or top-dose-only effect, or another doubt; inactive = no such curve, though single readings can be large; an effect the other way counts as inactive or inconclusive. Unless noted, % is scaled to controls: 0 for no effect and ±100 for the full control effect.
SMILES,DT40 TDP1 CPT,TDP1 cell noCPT,HT1080NT lethal,IL1B secr inh,HT1080 IDH1KD tx,ALOX12 inh
CCC1=CCN(CCc2c(C)[nH]c3ccccc23)CC1,2%,0.58µM*,2%,-8,0%,-6%
O=C(Cc1ccccc1)Oc1ccc([N+](=O)[O-])cc1,-23%,-20%,1%,9,0%,11%
Cc1ccc2c(CN3CC=C(c4ccccc4)CC3)cc(=O)oc2c1C,?,23µM*,4%,1,5%,-19%
CN1Cc2ccccc2-n2ccnc2C12CCN(C(=O)Cc1cccs1)CC2,.,.,.,.,.,13%
CN1CCCN(C(=O)COc2ccccc2)CC1,-6%,9%,18%,12,11%,?
COC(=O)C1=C(c2ccc(F)cc2F)C[C@@H]2CC[C@H]1N2C(=O)N1CCOCC1,?,?,-4%,11,0%,-2%
COc1cccc(NC(=O)CSC2=Nc3ccccc3C3=NC(CCC(=O)NCCc4ccccc4)C(=O)N23)c1 (configuration not stated),21µM*,21µM*,.,.,.,2%
C[C@@H](Cc1ccccc1)NCCC(c1ccccc1)c1ccccc1,?,6.4µM*,.,.,.,.
CCN(CC)c1ccc(N=Cc2c(O)n(-c3ccc(Cl)cc3)c(=O)[nH]c2=O)cc1,21µM*,?,11%,46,1%,0%
O=[N+]([O-])/C=C\c1c[nH]c2ccccc12,.,.,.,.,.,33%
COC(=O)C1=C(N)OC(C)=C(C(C)=O)C12C(=O)N(C)c1ccccc12 (configuration not stated),?,21µM*,6%,2,0%,7%
Cc1nc2cc(-c3ccc(Cl)cc3)nn2c(C)c1CCC(=O)N1CCC2(CC1)OCCO2,23µM*,21µM*,-4%,35,11%,?
COC(=O)Cc1ccccc1,.,.,.,.,.,-2%[176 µM]
CC1OC(OC2C(O)CC(OC3C(O)CC(OC4CCC5(C)C(CC[C@@H]6[C@@H]5CCC5(C)C(C7=CC(=O)OC7)CCC65O)C4)OC3C)OC2C)CC(O)C1O (some centres not stated),.,.,.,.,.,4%
COc1ccc2c(c1)C1(CCN(C(=O)c3ccccc3C)C1)C(=O)N2 (configuration not stated),.,.,.,.,.,12%
COC(=O)[C@@]1(C)CC[C@]2(C)CC[C@@]3(C)C(=CC(=O)C4[C@@]5(C)CC[C@H](O)C(C)(C)[C@@H]5CC[C@]43C)[C@H]2C1 (some centres not stated),-28%,?,12%,6,6%,18%
CC12CCC(=O)C=C1CCC1C2CCC2(C)C1CC[C@]2(C)O (some centres not stated),.,.,.,.,.,10%
CCCNc1nc(-c2cc(C(=O)Nc3ccccc3)on2)cc(C(C)C)n1,?,?,-1%,-101*,-3%,10%
CCC(C)(C)n1nnnc1C(c1cccc(C#N)c1)N1CCN(c2cc(C)ccc2C)CC1 (configuration not stated),16µM*,23µM*,0%,24,11%,2%
C#CCOc1ccc(CCN)cc1,.,.,.,.,.,-19%
CN(C)C(=O)CCSC(SCCC(=O)O)c1cccc(/C=C/c2ccc3ccc(Cl)cc3n2)c1 (configuration not stated),?,17µM*,.,.,.,.
